The record followed here is PubChem BioAssay AID1347145 (National Center for Advancing Translational Sciences (NCATS), 2019).

Inconclusive results are not listed. Active and inactive are the calls of the source. The call rests on the fitted dose curve; in most records, active means well fitted inhibition curve with a large enough effect; inconclusive means small, poorly fitted or top-dose-only effect; inactive means no such curve, though single readings can be large or run the other way.
Further: 0% is about no effect.

In this test the target is N-terminal Xaa-Pro-Lys N-methyltransferase 1 (Homo sapiens) (UniProt Q9BV86). Put plainly: qHTS Assay for Inhibitors of N-terminal methyltransferase 1 (NTMT1): MTaseGlo Assay Confirmatory Screen, Round 1. Conditions: Recombinant NTMT1, MTase-Glo SAH luminescence; series mostly up to 57.1 µM; activity change, negative = inhibition: at the top concentration. In outline: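 Luminescence from MTase-Glo conversion of SAH to ATP measured activity after a 30 min RT reaction with 1 µM SPKRIA substrate, 100 µM SAM and 125 nM enzyme. Normalization used no-enzyme and DMSO controls, followed by Hill fitting.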
Sequence of N-terminal Xaa-Pro-Lys N-methyltransferase 1 (Homo sapiens) (Q9BV86 whole entry, looked up): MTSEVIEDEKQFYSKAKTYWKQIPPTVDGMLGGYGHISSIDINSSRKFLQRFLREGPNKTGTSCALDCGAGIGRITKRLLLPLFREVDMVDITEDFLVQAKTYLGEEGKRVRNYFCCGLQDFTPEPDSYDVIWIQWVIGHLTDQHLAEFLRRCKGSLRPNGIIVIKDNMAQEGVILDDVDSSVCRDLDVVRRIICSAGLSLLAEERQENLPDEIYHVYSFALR
For the molecule `NC(=S)c1ccc[n+]([C@@H]2O[C@@H](COP(=O)([O-])OP(=O)(O)OC[C@H]3O[C@@H](n4cnc5c(N)ncnc54)[C@H](OP(=O)(O)O)[C@@H]3O)C(O)C2O)c1` (stereo partly specified), the “activity change, negative = inhibition” value is 11.4% (inactive).
Consider `OC[C@H]1O[C@@H](n2cnc3c(N[C@H]4C[C@H]5CC[C@@H]4C5)ncnc32)[C@H](O)[C@@H]1O`, for which the “activity change, negative = inhibition” value was 5.14% (inactive).
With `Nc1ncnc2c1ncn2C1OC(COP(=O)(O)O)C(O)C1O` (stereo unspecified), the “activity change, negative = inhibition” value is 960% (inactive).
Then `Nc1ccc(CCNc2ncnc3c2ncn3C2OC(CO)C(O)C2O)cc1` (stereo unspecified), with 13.9% (inactive).
On to `COc1cc2nc(N3CCCN(C)CC3)nc(NC3CCCCC3)c2cc1OC`, for which the “activity change, negative = inhibition” value is 41.1% (inactive).
With `Cc1ccccc1CNc1ncnc2c1ncn2[C@@H]1O[C@H](CO)[C@@H](O)[C@H]1O`, the “activity change, negative = inhibition” value was 14.4% (inactive).
For `COc1cc2c(NC3CCN(C)CC3)nc(N3CCCCC3)nc2cc1OCCOCCN(C)C`, the “activity change, negative = inhibition” value is -9.13% (inactive).
As for `CC(C)=CCNc1ncnc2c1ncn2[C@@H]1O[C@H](CO)[C@@H](O)[C@H]1O`, the “activity change, negative = inhibition” value was 264% (inactive).
Take `COc1cc2nc(NC3CCN(C)CC3)nc(N3CCCN(C)CC3)c2cc1OC`: the “activity change, negative = inhibition” value was -9.95% (inactive).
Regarding `Nc1ncnc2c1[nH]c(=O)n2C1OC(CO)C(O)C1O` (stereo unspecified), the “activity change, negative = inhibition” value is -5.08% (inactive).
Then `COc1cc2nc(N3CCN(C)CC3)nc(N3CCOCC3)c2cc1OC`, with 3.31% (inactive).
In the case of `CCN1CCN(c2nc(NC3CC3)c3cc(OC)c(OC)cc3n2)CC1`, the “activity change, negative = inhibition” value is 0.219% (inactive).
`COc1cc2nc(N3CCN(C)CC3)nc(N3CCN(C(C)=O)CC3)c2cc1OC`: the “activity change, negative = inhibition” value is 5.41% (inactive).
Turning to `COc1cc2nc(N3CCN(C)CC3)nc(NC3CCCCC3)c2cc1OC`, the “activity change, negative = inhibition” value is -5.59% (inactive).
Regarding `Nc1nc2c(ncn2[C@@H]2O[C@H](CO)[C@@H](O)[C@@H]2O)c(=O)[nH]1`, the “activity change, negative = inhibition” value was 1.02% (inactive).
For the molecule `CCCc1cc(C)[nH]c(=O)c1CNC(=O)c1cc(-c2ccc(N3CCN(C(C)C)CC3)nc2)cc2c1cnn2C(C)C`, the “activity change, negative = inhibition” value was 0.416% (inactive).
As for `CCN(c1cc(C#CCN2CCOCC2)cc(C(=O)NCc2c(C)cc(C)[nH]c2=O)c1C)C1CCC(N(C)CCOC)CC1` (stereo unspecified), the “activity change, negative = inhibition” value is -5.53% (inactive).
`C/C(=C\CNc1ncnc2c1ncn2[C@@H]1O[C@H](CO)[C@@H](O)[C@H]1O)CO`: the “activity change, negative = inhibition” value is 35.2% (inactive).
Then `Nc1ncnc2c1ncn2[C@H]1O[C@H](CO)[C@@H](O)[C@@H]1O`, with -6.56% (inactive); and `CNc1nc(N2CCCN(C)CC2)nc2cc(OC)c(OC)cc12`, with 8.27% (inactive).
As to `COc1cc2nc(N3CCCN(C)CC3)nc(NC3CCOCC3)c2cc1OC`, the “activity change, negative = inhibition” value was 10.6% (inactive).
`Cc1cc(C)c(CNC(=O)c2cc(-c3ccc(CN4CCOCC4)cc3)cc3c2cnn3C2CCCC2)c(=O)[nH]1`: the “activity change, negative = inhibition” value is -3.08% (inactive).
`COc1cc2nc(N3CCCN(C)CC3)nc(NC3CCN(C)CC3)c2cc1OC`: the “activity change, negative = inhibition” value was -11.5% (inactive).
With `CNc1nc(N2CCN(C)CC2)nc2cc(OC)c(OC)cc12`, the “activity change, negative = inhibition” value is -0.109% (inactive).
`C/C(=C\CNc1ncnc2c1ncn2[C@@H]1O[C@@H](CO)[C@@H](O)[C@H]1O)CO`: the “activity change, negative = inhibition” value was 2.96% (inactive).
In the case of `CNc1ncnc2c1ncn2[C@@H]1O[C@H](COP(=O)(O)O)[C@@H](O)[C@H]1O`, the “activity change, negative = inhibition” value is 12.3% (inactive).
In the case of `Nc1nc(=S)c2ncn([C@@H]3O[C@H](CO)[C@@H](O)[C@H]3O)c2[nH]1`, the “activity change, negative = inhibition” value is -3.46% (inactive).
For `COc1cc2nc(N3CCN(C(C)=O)CC3)nc(NC3CC3)c2cc1OC`, the “activity change, negative = inhibition” value was 2.41% (inactive).
Regarding `Nc1nc(Cl)nc2c1ncn2[C@@H]1O[C@H](CO)[C@@H](O)[C@H]1O`, the “activity change, negative = inhibition” value was 0.309% (inactive).
For `Nc1ncnc2c1ncn2[C@@H]1O[C@H](CO)C[C@@H]1O`, the “activity change, negative = inhibition” value is -8.62% (inactive).
For the molecule `Nc1ncnc2c1ncn2[C@H]1O[C@@H](CO)[C@@H](O)[C@H]1N`, the “activity change, negative = inhibition” value is 2.75% (inactive).
Then `COc1cc2c(NC3CCN(C4CCCCC4)CC3)nc(N3CCCCCC3)nc2cc1OCCCN1CCCCC1`, with 5.14% (inactive).
Then `OCC1OC(n2cnc3c(NCc4ccco4)ncnc32)C(O)C1O` (stereo unspecified), with 146% (inactive); and `COc1cc2c(NC3CCN(C)CC3)nc(N3CCCN(C)CC3)nc2cc1OCCCCCN(C)C`, with -10.4% (inactive); and `CCN(c1cc(-c2ccc(CN3CCOCC3)cc2)cc(C(=O)NCc2c(C)cc(C)[nH]c2=O)c1C)C1CCOCC1`, with 13.3% (inactive).
As for `Nc1ncnc2c1ncn2C1CC(O)C(CO)O1` (stereo unspecified), the “activity change, negative = inhibition” value was 25.8% (inactive).
